Assay [1] concerns Wnt5a (protein binding on small-molecule microarray). In words: Wnt5a binders on small-molecule microarray, primary screen, biophysical, 635/667 nm fluorescence (AID 1142).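 Note: fluorescence read at 667 nm with signal to noise per printed feature.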 The conditions noted are these: 635 nm fluorescence, higher = more signal.
Assay [2] in a line: cell viability in Huh7 cells, primary screen, cytotoxicity control for HCV replication inhibitor project, CellTiter-Glo luminescence, basal, 48 h (AID 1143).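 Note: Huh7 hepatoma cells carrying a hepatitis C replication reporter with no stimulus; test concentration not given here.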 The conditions noted are these: Huh7 HCV replicon, higher = more signal, called active from +8 up or from −8 down. On the technique in general: ATP-based viability assays read luminescence as a measure of living cells.
Assay [3] is described as follows: CREB reporter modulators without forskolin, primary screen, cell-based, PC12, CRE-LacZ reporter, unstimulated (AID 1145). The conditions noted are these: no forskolin, luminescence, 4.5 h, higher = more signal, called active from +8 up or from −8 down.
Assay [4] can be described thus: CREB reporter modulators under forskolin, primary screen, cell-based, PC12, CRE-LacZ reporter, forskolin-stimulated (AID 1146).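 Note: PC12 cells with 6xCRE LacZ reporter stimulated by forskolin 10 µM; beta-galactosidase reporter signal reflecting CREB driven transcription.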 The conditions noted are these: luminescence, 4.5 h, higher = more signal, called active from +8 up or from −8 down.
The target of assay [5] is Streptavidin (Streptomyces avidinii) (UniProt P22629). In words: streptavidin binders on small-molecule microarray, primary screen, artefact control for SMM compound annotation, biophysical, 635/667 nm fluorescence (AID 1147).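 Note: signal reflects streptavidin binding to arrayed compounds as a control protein.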 The conditions noted are these: streptavidin binding, higher = more signal.
Assay [6] is described as follows: small-molecule binders of probe aInhba, primary screen, biochemical, small-molecule microarray, 635/667 nm fluorescence (AID 1148).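 Note: score merges 667nm spot fluorescence with signal-to-noise for antibody binding to printed compounds.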 The following applies: higher = more signal.
Assay [7] deals with Torsin-1A (Homo sapiens) (UniProt O14656). In words: torsin A binders from cell lysate, primary screen, small-molecule microarray, wild-type, 635/667 nm (AID 1149). The following applies: COS7 hTOR1A-WT lysate, 635 nm fluorescence, higher = more signal.
For assay [8] the target is unchanged. In words: small-molecule binders of mutant TOR1A in lysate, primary screen, cell lysate, small-molecule microarray, COS7 lysate, 635/667 nm fluorescence (AID 1150).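 Note: score pools 667 nm emission and signal to noise measuring lysate protein binding.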 The conditions noted are these: COS7 hTOR1A mutant lysate, 635 nm fluorescence, higher = more signal.
Assay [9] has as its system Sonic hedgehog protein (Shh). Nature of the assay: small-molecule binders of Shh protein, primary screen, biochemical, small-molecule microarray, 635/667 nm fluorescence (AID 1151).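 Note: Shh protein binding to compounds spotted on small-molecule microarray slides; score combines spot fluorescence intensity with signal-to-noise across triplicate slides.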 The following applies: small-molecule microarray binding, 635 nm fluorescence; higher = more signal.
A short description of assay [10]: E. coli DRC41 culture turbidity changes, primary screen, E. coli filamentation inducer project, strain DRC41, OD650, 48 h (AID 1152).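 Note: E. coli MC1000 strain DRC41 lacking acrAB efflux pump and sulA.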 The conditions noted are these: E. coli DRC41 (acrAB sulA), higher = more signal, called active from +8 up or from −8 down.
The nature of assay [11]: small-molecule binders of probe aLefty1, primary screen, biochemical, small-molecule microarray, 635/667 nm fluorescence (AID 1153).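 Note: score merges spot fluorescence with signal-to-noise ratio from the scanned slide images.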 The conditions noted are these: higher = more signal.
The nature of assay [12]: PSAC antagonists in infected red cells, primary screen, cell-based, P. falciparum Indochina, OD700, 1 h (AID 1154). The conditions noted are these: P. falciparum Indochina infected RBC osmotic lysis, higher = more signal, called active from +8 up or from −8 down.
Assay [13] in a line: PSAC antagonists in infected red cells, primary screen, cell-based, P. falciparum Indochina, OD700, 2 h (AID 1155).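 Note: lysis reports solute entry through the parasite surface anion channel PSAC; channel blockers reduce lysis of infected cells.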 The conditions noted are these: P. falciparum Indochina infected erythrocytes, osmotic lysis OD700; higher = more signal, called active from +8 up or from −8 down.
Assay [14] can be described thus: osmotic lysis modulators in infected erythrocytes, primary screen, PSAC antagonist project, cell-based, P. falciparum Indochina, OD700, 3 h (AID 1156). The conditions noted are these: higher = more signal, called active from +8 up or from −8 down.
The nature of assay [15]: PSAC antagonists in infected red cells, primary screen, cell-based, P. falciparum Indochina, OD700, 18 h (AID 1157). The conditions noted are these: P. falciparum Indochina infected erythrocytes, osmotic lysis OD700, 18 h; higher = more signal, called active from +8 up or from −8 down.
Assay [16] in a line: modulators of S6 phosphorylation in cells, primary screen, cell-based, A549, cytoblot, luminescence, serum-stimulated (AID 1158).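 Note: serum-stimulated A549 lung adenocarcinoma cells; signal is phosphorylated S6 detected by cytoblot immunostaining with HRP secondary.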 The conditions noted are these: A549 phospho-S6 cytoblot, 5 h, higher = more signal.
For assay [17], the target named is NADPH oxidase 2 (Homo sapiens) (UniProt P04839). Nature of the assay: NOX2-dependent H2O2 signal modulators, primary screen, NOX inhibitor project, cell-based, HEK293-NOX2, PMA-stimulated, Amplex Red fluorescence (AID 1159). Note: test concentration not given here. The following applies: 45 min, higher = more signal, called active from +8 up or from −8 down.
Assay [18] deals with NADPH oxidase 4 (Homo sapiens) (UniProt Q9NPH5). In words: NOX4-dependent H2O2 signal modulators, primary screen, NOX inhibitor project, cell-based, HEK293-NOX4, tetracycline-induced, Amplex Red fluorescence (AID 1160). The following applies: 45 min, higher = more signal, called active from +8 up or from −8 down.
Assay [19] deals with NADPH oxidase 5 (Homo sapiens) (UniProt Q96PH1). In words: NOX5-dependent H2O2 signal modulators, primary screen, NOX inhibitor project, cell-based, HEK293-NOX5, Amplex Red fluorescence (AID 1161). The conditions noted are these: HEK293-NOX5, ionomycin, 45 min, higher = more signal.
The nature of assay [20]: A549 cell viability effects, profiling panel, calcein-AM fluorescence, 48 h, basal (AID 1162). Note: test concentration not given here. The conditions noted are these: higher = more signal.

The source made the active and inactive calls.

Here are results for four compounds from PubChem BioAssay.

Sequence of Torsin-1A (Homo sapiens) (O14656 whole entry, looked up): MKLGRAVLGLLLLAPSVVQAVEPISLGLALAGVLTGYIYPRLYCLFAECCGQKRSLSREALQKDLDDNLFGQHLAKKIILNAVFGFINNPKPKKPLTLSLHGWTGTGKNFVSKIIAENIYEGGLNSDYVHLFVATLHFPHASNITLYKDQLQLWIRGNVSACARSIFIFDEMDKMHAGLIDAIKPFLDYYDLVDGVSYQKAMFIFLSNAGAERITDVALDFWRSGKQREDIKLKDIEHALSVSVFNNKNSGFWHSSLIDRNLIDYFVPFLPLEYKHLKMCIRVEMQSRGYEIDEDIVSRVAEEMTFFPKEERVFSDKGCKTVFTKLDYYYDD
Sequence of NADPH oxidase 2 (Homo sapiens) (P04839 whole entry, looked up): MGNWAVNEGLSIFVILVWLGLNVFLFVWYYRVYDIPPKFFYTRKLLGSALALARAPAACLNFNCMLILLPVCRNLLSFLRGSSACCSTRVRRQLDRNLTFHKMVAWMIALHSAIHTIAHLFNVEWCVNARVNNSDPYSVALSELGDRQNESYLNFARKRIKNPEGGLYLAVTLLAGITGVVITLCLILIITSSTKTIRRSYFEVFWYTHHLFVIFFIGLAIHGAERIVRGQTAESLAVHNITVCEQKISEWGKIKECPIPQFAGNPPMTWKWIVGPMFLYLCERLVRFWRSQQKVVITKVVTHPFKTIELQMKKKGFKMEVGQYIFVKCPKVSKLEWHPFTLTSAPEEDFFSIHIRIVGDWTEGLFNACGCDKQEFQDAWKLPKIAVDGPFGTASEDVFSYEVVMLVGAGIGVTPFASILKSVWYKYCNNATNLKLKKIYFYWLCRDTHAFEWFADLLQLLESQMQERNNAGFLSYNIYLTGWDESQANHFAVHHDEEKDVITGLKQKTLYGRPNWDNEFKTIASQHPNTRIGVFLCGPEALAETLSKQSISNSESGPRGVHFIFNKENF
Sequence of NADPH oxidase 4 (Homo sapiens) (Q9NPH5 whole entry, looked up): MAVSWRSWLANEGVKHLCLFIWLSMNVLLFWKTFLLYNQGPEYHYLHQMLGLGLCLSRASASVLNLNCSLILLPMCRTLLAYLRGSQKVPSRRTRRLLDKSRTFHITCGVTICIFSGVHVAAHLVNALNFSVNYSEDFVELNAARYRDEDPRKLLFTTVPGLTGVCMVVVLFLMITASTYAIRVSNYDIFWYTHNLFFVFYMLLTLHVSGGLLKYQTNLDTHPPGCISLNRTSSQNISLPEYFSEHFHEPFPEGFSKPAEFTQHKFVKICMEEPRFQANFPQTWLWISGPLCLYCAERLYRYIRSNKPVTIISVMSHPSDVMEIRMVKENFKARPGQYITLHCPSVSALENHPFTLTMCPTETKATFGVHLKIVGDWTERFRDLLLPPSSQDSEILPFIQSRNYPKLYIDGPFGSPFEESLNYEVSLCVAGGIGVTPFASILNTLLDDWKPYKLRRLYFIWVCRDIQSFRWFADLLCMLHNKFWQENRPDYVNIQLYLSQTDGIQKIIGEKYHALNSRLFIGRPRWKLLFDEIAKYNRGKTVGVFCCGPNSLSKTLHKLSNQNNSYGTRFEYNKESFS
Sequence of Streptavidin (Streptomyces avidinii) (P22629 whole entry, looked up): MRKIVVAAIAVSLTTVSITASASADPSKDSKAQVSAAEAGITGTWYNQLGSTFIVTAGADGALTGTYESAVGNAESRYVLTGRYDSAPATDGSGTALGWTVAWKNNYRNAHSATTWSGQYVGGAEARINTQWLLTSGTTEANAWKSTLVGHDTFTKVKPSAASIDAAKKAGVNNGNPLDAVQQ
Sequence of NADPH oxidase 5 (Homo sapiens) (Q96PH1 whole entry, looked up): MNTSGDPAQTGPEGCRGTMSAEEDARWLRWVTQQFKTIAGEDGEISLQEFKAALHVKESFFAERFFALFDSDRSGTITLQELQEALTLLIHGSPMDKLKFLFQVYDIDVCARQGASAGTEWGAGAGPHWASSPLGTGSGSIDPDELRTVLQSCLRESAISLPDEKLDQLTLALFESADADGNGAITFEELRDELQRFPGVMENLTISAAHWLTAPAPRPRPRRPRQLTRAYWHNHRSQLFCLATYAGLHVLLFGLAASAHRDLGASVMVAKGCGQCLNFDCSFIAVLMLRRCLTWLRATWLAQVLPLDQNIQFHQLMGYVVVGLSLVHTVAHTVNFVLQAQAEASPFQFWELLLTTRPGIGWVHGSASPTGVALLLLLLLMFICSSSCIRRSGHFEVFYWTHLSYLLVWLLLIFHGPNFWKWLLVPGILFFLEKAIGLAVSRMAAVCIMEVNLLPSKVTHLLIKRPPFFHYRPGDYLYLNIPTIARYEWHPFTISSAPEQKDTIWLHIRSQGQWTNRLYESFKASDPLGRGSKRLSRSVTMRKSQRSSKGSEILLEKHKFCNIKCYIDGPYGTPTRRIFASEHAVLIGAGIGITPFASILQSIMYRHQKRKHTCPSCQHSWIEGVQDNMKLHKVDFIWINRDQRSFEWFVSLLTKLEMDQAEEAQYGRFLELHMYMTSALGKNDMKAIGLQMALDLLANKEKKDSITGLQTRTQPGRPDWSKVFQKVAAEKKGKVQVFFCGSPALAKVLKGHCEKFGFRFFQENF

As for `COc1ccc(C#Cc2ccc3c(c2)[C@]2(C(=O)N3)[C@H](c3ccc(O)cc3)N3[C@H](c4ccccc4)[C@H](c4ccccc4)OC(=O)[C@H]3[C@@H]2C(N)=O)cc1`, the composite z-score in [1] is 0.295; in assay [5], -0.881; in assay [6] it was -0.153; with Torsin-1A (Homo sapiens) [7], 0.255; in the assay with Torsin-1A (Homo sapiens) [8] it was -0.0088; in [9] it was -0.301. The composite z-score in assay [11] is -0.147. Besides, the z-score was -5.1 (inactive) in assay [2]; 0.209 (inactive) in assay [3]; -0.532 (inactive) in assay [4]; 1.63 (inactive) in [10]; 2.89 (inactive) in assay [12]; 1.58 (inactive) in assay [13]. For the same compound, the z-score was 0.672 (inactive) in [14]; 1.23 (inactive) in assay [15]; 0.76 in [16]; 1.76 (inactive) in assay [17]; -1.43 (inactive) in [18]; 0.618 in [19]. The z-score in [20] was -1.55.

`COc1ccc([Si](C)(C)[C@@H]2[C@@H](CC(=O)N3CCC[C@H]3CO)O[C@]3(C(=O)N(Cc4ccc(N5CCC5=O)cc4)c4ccccc43)[C@H]2C)cc1`: the composite z-score in assay [1] was 0.0507; in assay [5], 0.761; in assay [6], 0.027; with Torsin-1A (Homo sapiens) [7], 0.572; in the assay with Torsin-1A (Homo sapiens) [8], 0.409; in [9], 1.55. In [11], this compound had a composite z-score of 0.156. In addition, the z-score in assay [2] was -1.8 (inactive); in [3], 0.861 (inactive); in assay [4], -1.19 (inactive); in [10], 0.436 (inactive); in [12], 7.47 (inactive); in [13] it was 1.49 (inactive). For the same compound, the z-score in assay [14] is -0.836 (inactive); in [15], 0.77 (inactive); in assay [16], 0.127; in [17], 2.99 (inactive); in assay [18], 1.58 (inactive); in assay [19], 4.86. The z-score in [20] was -0.639.

As to `C=C(/C(=C/C[C@H](OC(=O)c1ccncc1)c1cccc(OCCO)c1)c1cc(C(=O)OC)ccc1OC)C(C)C`, the composite z-score in assay [1] was -0.158; in assay [5], 0.0287; in [6] it was -0.05; with Torsin-1A (Homo sapiens) [7], 0.607; with Torsin-1A (Homo sapiens) [8] it was 0.568; in assay [9], 0.948. This compound also registered a composite z-score in assay [11] of -0.0984. The z-score in assay [2] is -2.09 (inactive); in assay [3], 8.57 (active); in assay [4], -0.669 (inactive); in assay [10], 1.17 (inactive); in assay [12], 10.2 (active); in [13], -0.289 (inactive). Also, the z-score in assay [14] was 1.66 (inactive); in assay [15], -1.19 (inactive); in [16] it was 0.402; in assay [17], 1.62 (inactive); in [18] it was 0.0371 (inactive); in assay [19], -1.71. Further, in assay [20], the z-score was 0.396.

As for `[N-]=[N+]=NCc1ccccc1C[C@]1(C(=O)NCc2ccccc2)N=C(c2ccc(OCCCO)cc2)O[C@H]1c1ccccc1`, the composite z-score is 0.46 in [1]; 0.532 in assay [5]; 0.216 in assay [6]; -0.265 with Torsin-1A (Homo sapiens) [7]; 0.765 in the assay with Torsin-1A (Homo sapiens) [8]; -0.948 in assay [9]. The compound further displayed a composite z-score in assay [11] of 0.832. The z-score in assay [2] is -4.02 (inactive); in assay [3], 1.11 (inactive); in assay [4] it was -1.14 (inactive); in assay [10], 1.78 (inactive); in assay [12], 10.9 (active); in [13], 1.53 (inactive). The z-score in [14] is 3.76 (inactive); in assay [15], -0.605 (inactive); in assay [16], 1.09; in assay [17], -0.425 (inactive); in assay [18], 1.24 (inactive); in assay [19] it was 0.0397. Also, in assay [20], the z-score was -2.79.
